Whole data set: some 33,000 sequences, median “E-score (-0.5 to 0.5)” near -0.0034, cut for the highest 2% near 0.25. The full list was thinned out, with the highest values kept by preference.
These sequences were tested against T1, Yap3 (UniProt P38749) (assay: PBM E-score (8-mer binding enrichment) (E-score (-0.5 to 0.5)); higher = stronger / more preferred TF binding). Conditions: protein concentration: 100 nM; construct: GST-full length.
T1 sequence: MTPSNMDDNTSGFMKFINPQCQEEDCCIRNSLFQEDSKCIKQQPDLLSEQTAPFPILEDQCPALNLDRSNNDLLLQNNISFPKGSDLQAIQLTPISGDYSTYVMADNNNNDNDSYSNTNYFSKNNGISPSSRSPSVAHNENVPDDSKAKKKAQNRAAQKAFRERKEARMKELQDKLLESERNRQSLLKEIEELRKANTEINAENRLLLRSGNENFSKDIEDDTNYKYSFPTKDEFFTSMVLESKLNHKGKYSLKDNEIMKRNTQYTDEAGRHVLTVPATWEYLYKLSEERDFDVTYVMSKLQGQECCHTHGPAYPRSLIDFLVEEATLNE
How it was run: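 Universal all-10-mer Agilent arrays, fresh or stripped once, were converted to double-stranded form by primer extension. GST-tagged yeast transcription factors from PURExpress in vitro transcription/translation, full-length or DNA-binding domain only, were applied at about 100-200 nM and detected with fluorescent anti-GST. After masliner normalisation, the Universal PBM Analysis Suite scored each ungapped eight-base word together with its reverse complement by E-score.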

Sequence | PBM E-score
AATTAATG | 0.29
AATTCGCG | 0.0991
ATATTCTC | 0.295
ATATACTC | 0.126
TAATATCA | 0.275
GATAGACA | 0.0506
AGCGCTTA | 0.0641
ATTACTCG | 0.23
CTTAAATA | 0.092
GAATATGA | 0.168
CGAGAGTA | 0.0233
ACATATTA | 0.305
GGCGGTGA | 0.132
AAAAGTAG | 0.105
AATGCAAG | 0.0231
AATGTAAA | 0.231
AGTGGCCG | -0.119
GTTTGTAA | 0.0859
ATATGAGA | 0.196
CGAGAACC | -0.00819
ATTGTTTA | 0.0804
CTACCATA | 0.152
CTCTAAAC | 0.167
TAATGTAA | 0.312
TAATTATA | 0.285

Sequence | PBM E-score
AAAGAGCA | 0.132
AAATTTCA | 0.0121
ATCAGCTG | 0.195
ATTATCTG | 0.119
ATTATGTG | 0.291
ATCGCACC | -0.106
CTAGATCC | -0.0756
AGCTTGCG | -0.219
GCCCACAA | -0.141
GTGAAATA | 0.0605
AAAATAAA | 0.204
ATTACGCA | 0.233
AAACTAAA | 0.261
AGGAATAA | 0.156
CTTTGTAC | 0.0552
GGAATTTA | 0.173
CGGATTGC | 0.0717
GGTTTATA | 0.0813
CCACTAGC | -0.158
AATGAGTA | 0.33
ATTGCAAT | 0.283
ATATCAAA | 0.244
TAAAATGA | 0.23
GCGTAATA | 0.305
AAATTTAC | 0.219

Sequence | PBM E-score
CGCTACTA | 0.264
CGCACACG | -0.135
ACAGACAG | 0.0669
AACTAAAA | 0.148
AGAAATGA | 0.0784
TTGTACAA | 0.185
GGTTTTCA | 0.0332
AATAATGA | 0.0556
AACTCATT | 0.0581
GAAATATC | 0.0879
TAATGAAA | 0.218
ATCCAAAG | 0.165
GGACATAA | 0.0711
GAGAAGCA | -0.118
GGTAATAA | 0.165
AGTTATTA | 0.184
AAATCCAT | 0.29
GTTTTATA | 0.139
CTATTCAC | 0.133
CAGCTGCC | -0.0739
AAATATAG | 0.117
GATATTAA | 0.212
ACCAATAC | 0.0412
AGATCGCG | 0.0544
ACCCATCT | 0.0208

Sequence | PBM E-score
AATAAAAA | 0.27
GAAAATCA | 0.132
ATGATTAA | 0.274
CTTATATC | 0.218
TAGTGGGA | -0.0516
GTTTATAA | 0.224
CGTAGATC | 0.0115
ACATGTTG | 0.13
GGTCAGTA | -0.139
AACTCAAA | 0.187
ATTATCAG | 0.0829
GTATAGTA | 0.143
AATAAATA | 0.315
GTGCCCAA | -0.0496
ACGATTAA | 0.0578
AAAATGGA | 0.309
CGTCAATC | 0.0678
GAAGACGC | -0.0463
ATACTAGC | 0.0285
AAGATAAA | 0.286
AAAATATC | 0.257
CCACCCAA | -0.0309
AACAATAA | 0.179
ACGCTATC | 0.109
CCAATTGA | 0.0344

Sequence | PBM E-score
ATGATCGA | 0.0147
GAATAAAA | 0.178
GTAGATTA | 0.245
AGGTTTGA | -0.014
GCACTAAA | 0.179
ATTAGTGC | 0.299
CTCAAGAC | -0.133
CTCGGAAA | 0.0289
CAATTAGA | 0.0631
TAATATGA | 0.297
ACGCGCGC | 0.181
GAGAAACA | 0.218
CTTACGAA | 0.259
TATAACCA | 0.269
CAGTAGCA | -0.0517
CTTGAATA | 0.113
AACGCGCG | 0.265
CAAAAACG | 0.136
CTATTTTC | 0.114
ATCCTCTC | -0.0398
AATGCAAA | 0.262
TATCAACA | 0.123
AAAATTTA | 0.0414
CCTAGACC | -0.146
ACGCGTAA | 0.0957

Sequence | PBM E-score
ACGATTTA | 0.312
AAAATGAA | 0.208
ATTCAATC | 0.0991
GCAAAACC | -0.0668
CATACGTA | 0.156
AGCTGGAA | -0.178
TACAGAAA | 0.262
AATCAATC | 0.139
ACTGATCA | 0.131
ATGGTTCC | 0.0898
GCACGTAA | 0.0393
GAATCAAA | 0.0372
ATAGATTA | 0.348
CATTTTAA | 0.219
ACATAACA | 0.285
CGAATTTC | 0.298
ACAAAAAC | 0.143
TAAAATTA | 0.28
CTAAAGTA | -0.0221
GATGGGGA | -0.0817
ATACTACA | 0.28
CATTTATA | 0.215
ATAATAAG | 0.194
AGTATAAT | 0.293
CGGTCGCC | -0.2

Sequence | PBM E-score
CAAGTACA | -0.0722
CTTTATAA | 0.206
ACATCCAT | 0.0624
ACTAATTC | 0.178
AGATATTA | 0.162
ACGCAAGT | -0.0875
ATTAGTGA | 0.179
AAACCCTT | 0.0938
CATTATAA | 0.0345
CATTTGAC | 0.0765
ATGGGAGG | -0.0823
AATGCGCG | 0.178
GTATTACA | 0.291
TCGTAGAA | -0.0144
ATTTTACA | 0.145
CCTTAAAG | 0.06
CACCCATG | -0.014
ACTAATGA | 0.264
AGTATAAC | -0.0565
AATACGTC | 0.188
CGCTAATA | 0.0177
CAAAGTCA | 0.0697

Reference: the supplement of paper PMC3334620
